Tb PYK inh – T. brucei pyruvate kinase inhibition | Potency, µM (highest dose often 76.8 µM), without a hit: top-dose activity, negative = inhibition, most hits filed as inhibitors | 0.12% of 410,000 active | TbPYK enzyme, Kinase-Glo Plus ATP luminescence, 45 min; further: potency means the concentration at half of the fitted maximal effect; on the % scale 0 is the no-effect control and ±100 the full control effect; nearly all actives have a fitted effect of over 50% in size
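Assay buffer: 50 mM TEA pH 7.2, 100 mM KCl, 10 mM MgCl2, 0.05% BSA, 0.01% Tween-20. Pyruvate kinase from T. brucei plus substrate met compound, then ADP (130 uM final). Luminescence was read post 45 min RT.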
Cycloheximide cs – affects cycloheximide protein synthesis inhibition readout, counter-screen; 12% of 300,000 active; AID 2314; max response, %; cell reporter, cycloheximide protein synthesis inhibition counterscreen; in the data active means max response mostly above about 13%, no sharp cut-off; inactive means mostly below about 14%; further: read at 38.3 µM for the half of the compounds with a filed dose; 0% is about no effect
LmPK inh – LmPK (Leishmania mexicana) enzyme inhibition. Potency, µM (series often up to 57.5 µM), for inactives: at the highest dose activity change, negative = inhibition, actives largely listed as inhibitors. Q27686. purified LmPK, Kinase-Glo ATP luminescence, 1 h. 0.37% of 290,000 active; further: potency means the concentration at half of the fitted maximal effect; on the % scale 0 is the no-effect control and ±100 the full control effect
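Screened at intermediate enzyme activity to detect both inhibitors and activators: LmPK at 0.1 nM, with a 0.5 nM enzyme column as activation reference. PEP 0.5 mM, ADP 0.1 mM; ATP detected by luminescence after 1 h.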
Shiga inhibitor – Shiga toxin inhibition. 9.2% of 290,000 active. Vero cells, Shiga toxin protein synthesis inhibition reporter. inhibition, % at 38.7 µM; in the data active means inhibition mostly above about 28%, no sharp cut-off; inactive means mostly below about 43%; further: 0% is about no effect
Giardia FBPA inh – inhibitors of Giardia lamblia fructose-1,6-bisphosphate aldolase; purified Giardia FBPA; Potency, µM (series often up to 59.6 µM), for inactives: at the highest dose activity, negative = inhibition, usual class: inhibitors; 0.71% of 290,000 active; A8B2U2; further: potency means the concentration at half of the fitted maximal effect; on the % scale 0 is the no-effect control and ±100 the full control effect; nearly all actives have a fitted effect of over 55% in size
Target sequence (A8B2U2 whole entry, looked up): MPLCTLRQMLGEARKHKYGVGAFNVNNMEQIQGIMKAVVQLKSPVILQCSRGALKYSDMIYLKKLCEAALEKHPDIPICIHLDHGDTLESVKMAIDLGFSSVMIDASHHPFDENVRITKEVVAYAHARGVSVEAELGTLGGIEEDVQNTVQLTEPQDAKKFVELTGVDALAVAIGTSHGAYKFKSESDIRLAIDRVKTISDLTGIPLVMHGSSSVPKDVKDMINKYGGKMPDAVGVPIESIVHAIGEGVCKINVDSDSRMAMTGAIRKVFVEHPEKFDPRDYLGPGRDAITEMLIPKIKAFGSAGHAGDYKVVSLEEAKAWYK
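40 nM FBPA preincubated 10 min at RT with compound (up to 57.5 uM final), then substrate plus GAPDH/TPI/NAD/arsenate coupling and diaphorase/resazurin added. Fluorescence read after 20 min at RT, 525/598 nm.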
Sm TGR inh – blocks Schistosoma mansoni thioredoxin glutathione reductase | Q962Y6 | 3% of 360,000 active | AID 485364 | purified TGR, DTNB reduction, TNB absorbance 405 nm | Potency, µM (top dose mostly 114 µM), for the others: at the highest dose activity change, negative = inhibition, most hits filed as inhibitors; further: potency means the concentration at half of the fitted maximal effect; on the % scale 0 is the no-effect control and ±100 the full control effect; nearly all actives have a fitted effect of over 60% in size
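TGR 20 nM + NADPH 100 uM (dispensed conc.), cpd preinc 15 min RT; start with NADPH (500 uM addition) then DTNB (15 mM addition). Kinetic TNB absorbance, 405 nm filter. Four-parameter Hill fit across titration.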
Starred values were filed as active, the others as inactive; ? = inconclusive; . = not tested or not shown; [ ] = dose if it differs, or a comment. This excerpt belongs to a sample that is enriched for hits. Unless noted, the call rests on the fitted dose curve; in most records, active means well fitted curve in the direction sought with a large enough effect; inconclusive means small, poorly fitted or top-dose-only effect, or another doubt; inactive means no such curve, though single readings can be large; an effect the other way counts as inactive or inconclusive.

SMILES | Tb PYK inh | Cycloheximide cs | LmPK inh | Shiga inhibitor | Giardia FBPA inh | Sm TGR inh
CC1(C(=O)NS(=O)(=O)c2ccccc2)CCN1C(=O)CCc1ccc(Cl)cc1Cl (stereo not drawn) | 3% | . | . | . | . | .
O=C(COC(=O)C1(c2ccc(F)cc2)CCCC1)NCc1ccco1 | 9% | 12 | 3% | 6 | -6% | 32µM*
Cc1nc(C)c(-c2csc(Nc3ccc(O)c(C(=O)O)c3)n2)s1 | -6% | -1 | 0% | 9 | -29% | -4%
O=C(OC1C[C@@H]2CC3C[C@H](C1)N2CC3=O)c1c[nH]c2ccccc12 (stereo partly drawn) | 0% | . | . | . | . | .
O=C(Nc1ccc(NC(=O)c2ccco2)cc1)c1ccco1 | -4% | -6 | -9% | -14 | . | -22%
Cc1cccc(-c2nc3c(C#N)c[nH]n3c2NC2CCCCC2)c1 | -10% | . | . | . | . | -11%
CCC1CCCCN1C(=O)CCS(=O)(=O)c1ccccc1 (stereo not drawn) | 2% | 34* | -4% | 76* | . | -1%
NS(=O)(=O)c1ccc(CCNC(=O)Cn2c(=O)c3cccn3c3ccc(F)cc32)cc1 | 7% | . | . | . | . | 4%
COc1ccc(/C=N/N2CCOCC2)cc1COc1ccc(F)cc1 | 4% | 35* | -9% | 25 | -10% | 7%
COc1cc(N=C2C(=O)N3c4c(cccc42)C(C)=CC3(C)C)cc(OC)c1 | 17% | -3 | -2% | 11 | -17% | 0%
COC(=O)c1cccc(NC(=S)Nc2cccc(Cl)c2C)c1 | -7% | -2 | 0% | -6 | -6% | -25%
CCN(CC)S(=O)(=O)c1ccc2c(c1)N(CC(=O)Nc1cccc(C#N)c1)C(=O)CO2 | 1% | . | . | . | . | 5%
CC(=O)c1ccc(C(=O)N(Cc2cccnc2)c2nc3c(C)c(C)ccc3s2)cc1 | -2%[15.4 µM] | . | . | . | . | 22%
O=C(N/N=C/c1cccc(O)c1)c1cc(-c2ccc3c(c2)OCO3)n[nH]1 | -3% | 10* | -1% | 12 | 6% | 1%
O=C(COCC(=O)N/N=C/c1ccc(F)cc1)N/N=C/c1ccc(F)cc1 | -3% | 1 | 1% | 10 | 3% | -8%
CCOC(=O)c1cn2nc(Oc3ccc(C(=O)OC)cc3)ccc2n1 | 1% | 1 | -2% | -1 | 10% | 9%
c1csc(-c2cc(N3CCCCC3)c3ccccc3n2)c1 | -7% | 11 | 0% | 28 | 16% | -11%
Cc1cc(C)n(C2=NS(=O)(=O)c3ccccc32)n1 | -1% | -3 | 13µM* | -7 | -2% | -4%
CCOC(=O)C(=O)c1c(C)cc2ccccn12 | -5% | 23* | -1% | 47* | -12% | 0%
Cc1ccc(S(=O)(=O)n2cc(CO)c3ccccc32)cc1 | 6% | . | . | . | . | .
COc1cccc(N(C(=O)c2snc(C(N)=O)c2N)C(C(=O)NCC2CCCO2)c2cccs2)c1 (stereo not drawn) | -3% | -3 | -4% | 3 | 5% | -2%
CCn1c(SCC(=O)N2CCCCC2C)nnc1-c1ccco1 (stereo not drawn) | -4% | 6 | 0% | 20 | 5% | 45µM*
C/C(=N\N1CCN(c2ccccc2)CC1)c1ccccc1O | 2% | 23* | 0% | 33 | 19% | 2%
Cc1nc(C(=O)Nc2ccccc2)sc1C(=O)Nc1ccccc1 | -12% | 40* | -8% | 79* | -13% | -10%
CC1CC=CC2C1C(=O)N(Cc1ccccc1)C2c1ccc(-c2cc3ccccc3s2)cc1F (stereo not drawn) | . | 49* | . | 96* | 0% | .
SMILES | Tb PYK inh | Cycloheximide cs | LmPK inh | Shiga inhibitor | Giardia FBPA inh | Sm TGR inh
Cc1cc(N2CCN(C)CC2)nc2ccc(NC(=O)c3ccc(Br)o3)cc12 | -28% | 26* | 1% | 101* | -7% | 0%
COc1ccc(/C=C2\SC(=O)N(CCNC(=O)C3CC4C=CC3C4)C2=O)cc1 (stereo not drawn) | 3% | 58* | 4% | 101* | 1% | 5%
CC1(c2cnc(Nc3ccccc3)s2)CCC(=O)O1 (stereo not drawn) | 5% | 34* | 2% | 64* | 5% | -3%
N#CCCn1c(=O)c(-c2ccc(F)cc2)nc2cnc(N3CCNCC3)nc21 | . | . | . | . | 4% | .
Cc1cc(S(=O)(=O)NCc2ccccc2)ccc1OCC(=O)NCc1ccncc1 | 1% | 49* | -11% | 80* | . | -27%
CCCCn1nc(C(=O)NNC(=O)c2ccncc2)c2ccccc2c1=O | -2% | 40* | -4% | 20* | . | 8%
O=C(CSc1nc(-c2ccccc2)c(-c2ccccc2)[nH]1)Nc1ccc2c(c1)OCO2 | -4% | 15* | 9% | 24 | -2% | -10%
CCOc1ccc(C(=O)NCCS(=O)(=O)N2CCN(c3cccc(Cl)c3)CC2)cc1 | -7% | . | . | . | . | 3%
O=C(Nc1nc2ccc(F)cc2s1)C1CCCO1 (stereo not drawn) | -2% | 26* | -16% | 94* | . | -18%
CC(C)(C)C1CCc2nc(NC(=O)COc3ccc(F)cc3)sc2C1 (stereo not drawn) | -8% | . | . | . | . | 7%
O=C(COC(=O)C(O)c1ccccc1)c1ccc2c(c1)OCCO2 (stereo not drawn) | -7% | 32* | -7% | 103* | -1% | -10%
COc1cccc(CNC(=O)c2c(C)nn(-c3cccc(C)c3)c2-n2cccc2)c1 | -7%[15.4 µM] | . | . | . | . | 5%
COc1ccc(OC)c(NC(=O)c2c(NCc3ccc(C)o3)sc3c2CCC(C)C3)c1 (stereo not drawn) | ? | . | . | . | . | 40µM*
O=C(COc1ccc([N+](=O)[O-])cc1Cl)N1CCOCC1 | -2% | -7 | -1% | -12 | -2% | 8%
c1ccc2[nH]c(CSc3nnc(-c4ccncc4)o3)nc2c1 | 0% | 8 | -2% | -8 | -5% | -2%
CN1CCN(C(=S)NC(=O)c2ccc(S(=O)(=O)N3CCOCC3)cc2)CC1 | -7% | -2 | 3% | 2 | ? | -16%
CC(C)C(=O)OCc1cc(=O)n2nc(C3CC3)sc2n1 | -27% | . | . | . | . | -1%
O=C(COC(=O)c1cnccn1)c1ccc2ccccc2c1 | 0% | 6 | 1% | 12 | -1% | 4%
COc1ccc(C2/C=C\CN(C(=O)c3ccccc3)C(C)C(=O)N2Cc2ccc(F)cc2)cc1 (stereo not drawn) | . | 0 | . | -14 | -6% | .
O=S(=O)(c1cccs1)N1CCN(c2ccc(O)cc2)CC1 | -15% | 15* | 6% | 1 | -10% | -62%
COc1ccc(N2CCN(C(=O)CSc3nc(-c4ccccc4)no3)CC2)cc1 | -3% | . | . | . | . | 6%
COc1cc(C2NC(=O)C(C#N)=C(S)N2c2ccc(C)cc2)ccc1OC(C)C (stereo not drawn) | 0% | 11* | -2% | 78* | -26% | 4%

Screening results as filed in PubChem BioAssay.
